Screening data from PubChem BioAssay.
Sampled rows, rich in hits. Any-hit rate of the full collection: about 4%.
PAX8 inh HTS: inhibitors of PAX8 transcriptional activity in RMG-I cells; RMG-I TPO-luciferase reporter, SteadyGlo, 24 h; inhibition, % at 12.6 µM; hit rate 1.2% among 360,000; AID 652154;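 active = mean replicate inhibition at least 60% with every replicate also reaching 60%; inconclusive = only one of the two criteria is met; inactive = mean below 60% and not all replicates reaching 60%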;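 also: luciferase light reporting Pax8 driven TPO promoter activity; plate controls were median of neutral control wells for no effect and mitoxantrone controls for full effect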
TRPM1 prom inh: inhibitors of MITF-driven TRPM1 promoter in melanoma cells; hit rate 0.83% among 330,000; inhibition, % at 12.5 µM; SK-MEL-5 TRPM1 promoter luciferase, 24 h; AID 488899;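 active = mean inhibition across replicates of 60% or more, whatever share of single replicates reaches that level; inconclusive = some that reach 60%, reason not given; inactive = mean inhibition across replicates below 60%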
EWS-Fli block: EWS/Fli transcriptional activity inhibition | A673 NR0B1-luciferase reporter, viability-normalised | inhibition, % at 12.6 µM | hit rate 0.67% among 350,000;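 active = mean inhibition of at least 50% after viability correction, with every replicate also passing that limit; inconclusive = mean reaches 50% but only one of two replicates passes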;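 also: firefly luciferase signal divided by Alamar Blue viability fluorescence both relative to DMSO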
esBAF inh: inhibitors of esBAF chromatin remodeling in mouse ES cells; Bmi1-luciferase knock-in reporter, 24 h; 100% = twice the neutral-well signal; reporter increase, % at 12.5 µM; hit rate 2% among 350,000; in the data active = activation above about 40%; inconclusive = no clear call, values can overlap the other calls;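 also: 0% = median of the plate's neutral control wells and 100% = double that signal; a rise in the Bmi1 reporter signal indicates esBAF inhibition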
Wnt bcat act: Wnt/beta-catenin pathway activation; Wnt/beta-catenin reporter cell assay, activator, plate reader; activation, % at 9.35 µM; hit rate 1.2% among 300,000; in the data active = activation above about 30%, passing the limit was not always enough; inconclusive = no clear call, values can overlap the other calls;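 also: 0% = neutral control wells and 100% = positive control wells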
MITF TRPM1 HTS: MITF TRPM1 promoter activation in melanoma cells | SK-MEL-5 TRPM1-promoter luciferase, 24 h; % of positive control, neutral wells = 0 | activation, % at 12.5 µM | hit rate 0.75% among 300,000 | AID 588334;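 active = mean activation of at least 80% with every replicate also reaching 80%; inconclusive = mean reaches 80% but some replicate falls short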;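 also: 0% = neutral control wells and 100% = parthenolide positive control wells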
Numbers without * were called inactive; ? = inconclusive; · = no result shown.

SMILES	PAX8 inh HTS	TRPM1 prom inh	EWS-Fli block	esBAF inh	Wnt bcat act	MITF TRPM1 HTS
COc1ccccc1NC(=S)N(Cc1ccc(C)cc1)Cc1ccccn1	7.6	-3.1	4.1	5.9	-1.9	1.2
O=C(C[C@H]1C[C@H]2c3cc(NS(=O)(=O)c4ccc(F)cc4)ccc3O[C@H]2[C@@H](CO)O1)NCc1ccncc1	·	·	1.7	-2.2	·	·
COc1ccccc1CCCNC(=O)C1CCC(=O)N(Cc2ccccc2F)C1 (stereo not drawn)	-161.6	-150.7	·	46.3*	11.8	?
Cc1ccc2[nH]c(O)c(N=NC(=O)c3ccc(NS(=O)(=O)c4cccs4)cc3)c2c1	-33.7	9.9	6.8	0.1	7.1	-6.7
COCCNC(=O)C[C@@H]1CC[C@@H]2[C@@H](COc3ccc(NC(C)=O)cc3C(=O)N2C)O1	4.9	·	-4.0	-4.7	·	·
CCOC(=O)c1c(CN2CCNCC2)nc2ccc(Cl)cc2c1-c1ccccc1	9.7	89.9*	20.3	·	-3.0	-90.0
Cc1ccc(-n2nc(C)c3c(C)c(CCC(=O)Nc4ccc(CN5CCCC5)cc4)c(C)nc32)cc1	54.6	65.1*	31.4	-8.4	5.6	-62.5
CCN1CCN(Cc2ccc(NC(=O)c3cc(NC(=O)C(=O)c4c[nH]c5ccccc45)cc(OC)c3)cc2C(F)(F)F)CC1	95.2*	57.5	54.2*	-5.3	-3.2	-54.0
Nc1nonc1-n1nnc(C(=O)N/N=C/c2ccc(OCc3cccc(Cl)c3)cc2)c1CN1CCCCC1	-69.1	-113.1	·	·	20.5	106.3*
COc1cccc(-c2nc(-c3ccc(NC(=O)c4ccncc4)cc3)no2)c1	·	7.6	·	20.4	·	·
Cc1cc(Cl)ccc1OCc1cn2cccnc2n1	-192.7	-81.6	-89.6	·	16.4	82.5*
O=C(C1CC1)N1CC(=O)N2[C@@H](CO)[C@@H](c3ccc(C#CCc4ccccc4)cc3)[C@@H]2C1	-5.5	·	-1.9	·	·	·
CC(C)C#Cc1ccc([C@@H]2[C@H](CO)N3CCCCN(C(=O)c4ccc5c(c4)OCO5)C[C@@H]23)cc1	10.3	·	3.2	·	·	·
C(#Cc1ccccc1)Cn1nnc2ccccc21	·	-85.2	·	59.7*	·	86.3*
C[C@H]1CN([C@@H](C)CO)C(=O)c2c(c3ccccc3n2C)-c2ccccc2CO[C@@H]1CN(C)S(=O)(=O)c1cccc(F)c1	102.2*	·	15.0	7.3	·	·
CCCC(=O)Nc1ccc2c(c1)C(=O)N(C)C[C@@H](OC)[C@@H](C)CN(Cc1ccccc1F)[C@H](C)CO2	·	·	8.4	0.9	·	·
CNC[C@H]1OCCCC[C@H](C)Oc2ccc(NC(=O)Nc3ccc4c(c3)OCO4)cc2C(=O)N([C@@H](C)CO)C[C@@H]1C	-6.9	·	-6.4	-4.0	·	·
CC(NC(=O)c1ccco1)C(=O)Nc1nccs1 (stereo not drawn)	-1.5	1.4	-9.4	-9.1	-3.0	0.6
CCCNC(=O)N1CC2(CCN(C(C)=O)CC2)c2c(n(C)c3cc(OC)ccc23)[C@@H]1CO	·	·	-4.3	·	·	·
Cc1ccc(S(=O)(=O)N(C)C[C@H]2Oc3ccc(NC(=O)Nc4ccc5c(c4)OCO5)cc3CC(=O)N([C@@H](C)CO)C[C@H]2C)cc1	3.5	·	2.6	1.3	·	·
COC(=O)C1=C(C)N(Cc2cccc(C(F)(F)F)c2)C(=NCc2cc(OC)c(OC)c(OC)c2)NC1c1cccc(C(F)(F)F)c1 (stereo not drawn)	85.3*	·	44.7	·	-27.6	·
C[C@H]1CN([C@@H](C)CO)C(=O)c2cc(C3=CCCCC3)cnc2O[C@H]1CN(C)C(=O)c1ccncc1	·	·	-6.8	2.2	·	·
Cc1ccc(NC(=O)CCc2ccccc2)cc1C	-137.6	·	-55.8	52.2*	1.6	·
CCN(CC)c1ccc(NC(=O)c2ccc(Br)o2)cc1	-143.1	-91.8	·	43.2*	69.8*	96.7*
Cc1cccc(-c2noc(C3CCCCC3)n2)c1	·	-40.5	·	63.3*	·	36.7
COc1ccccc1C#Cc1ccc2c(c1)O[C@@H](CN(C)Cc1ccncc1)[C@H](C)CN([C@H](C)CO)S2(=O)=O	99.1*	·	37.6	-0.9	·	·
C[C@@H]1CN([C@@H](C)CO)C(=O)c2cc(NS(=O)(=O)c3ccc(F)cc3)ccc2O[C@@H](C)CCCCO[C@H]1CN(C)Cc1ccc(C(F)(F)F)cc1	97.0*	·	26.9	-0.7	·	·
O=C(Nc1ccc(Cl)c(Cl)c1)N[C@@H]1CC[C@H](CCn2cc(C3CCCC3)nn2)O[C@@H]1CO	10.9	·	5.4	·	·	·
COc1nc(-c2ccccc2)ccc1-c1noc(C)n1	-140.2	-50.2	·	30.5	49.9*	·
Cc1cc(C)n(-c2nc(N(c3ccccc3)c3ccccc3)nc(-n3nc(C)cc3C)n2)n1	·	70.7*	·	-22.7	·	-72.1
